Inconclusive results are not listed. Active and inactive are the calls of the source. Calls follow the shape of the dose curve; as a rule, active = well fitted curve in the direction sought with a large enough effect; inconclusive = small, poorly fitted or top-dose-only effect, or another doubt; inactive = no such curve, though single readings can be large; an effect the other way counts as inactive or inconclusive.
Key:
[1] = Quantitative High-Throughput drug screen in 47 multiple myeloma cell lines against the NCATS MIPE library collection: KHM11_PLB cell viability assay (AID 1918962); also: nearly all actives have a fitted effect of over 35% in size
Procedure, shortened: (§1)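 Myeloma cells (500 per well) were exposed to MIPE 4.0 compounds by pin transfer and incubated 48 hours at 37C, 5% CO2. Viability was read as ATP by CellTiter-Glo luminescence, normalised to DMSO (100%) and media-only (0%) wells.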

[2] = Quantitative High-Throughput drug screen in 47 multiple myeloma cell lines against the NCATS MIPE library collection: JIM3_ECACC cell viability assay (AID 1918963; also: nearly all actives have a fitted effect of over 35% in size)
Procedure, shortened: as §1

[3] = Quantitative High-Throughput drug screen in 47 multiple myeloma cell lines against the NCATS MIPE library collection: JIM1_ECACC cell viability assay (AID 1918964)
Procedure, shortened: (§2)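 We plated 500 myeloma cells per well, pinned in MIPE 4.0 compounds, and incubated for 48 hours at 37C. ATP was then quantified with CellTiter-Glo, with DMSO and media-only wells defining 100% and 0%.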

[4] = Quantitative High-Throughput drug screen in 47 multiple myeloma cell lines against the NCATS MIPE library collection: INA6_PLB cell viability assay (AID 1918965; also: nearly all actives have a fitted effect of over 55% in size)
Procedure, shortened: (§3)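 CellTiter-Glo ATP luminescence gave viability after 48 h compound treatment at 37C of 500 multiple myeloma cells per well. Normalisation used DMSO-only wells as 100% and media-only wells as 0% viability; primary qHTS of approved and investigational drugs.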

[5] = Quantitative High-Throughput drug screen in 47 multiple myeloma cell lines against the NCATS MIPE library collection: JJN3_DSMZ cell viability assay (AID 1918966; also: nearly all actives have a fitted effect of over 50% in size)
Procedure, shortened: as §2

[6] = Quantitative High-Throughput drug screen in 47 multiple myeloma cell lines against the NCATS MIPE library collection: H1112_PLB cell viability assay (AID 1918967; also: nearly all actives have a fitted effect of over 30% in size)
Procedure, shortened: as §2

[7] = Quantitative High-Throughput drug screen in 47 multiple myeloma cell lines against the NCATS MIPE library collection: Karpas25_ECACC cell viability assay (AID 1918968; also: nearly all actives have a fitted effect of over 35% in size)
Procedure, shortened: as §2

[8] = Quantitative High-Throughput drug screen in 47 multiple myeloma cell lines against the NCATS MIPE library collection: KMS12BM_JCRB cell viability assay (AID 1918971); also: nearly all actives have a fitted effect of over 35% in size
Procedure, shortened: (§4)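 Myeloma cell lines, 500 cells per well, exposed to MIPE 4.0 library compounds for 48 h at 37C, 5% CO2. Viability from ATP by CellTiter-Glo luminescence; normalised to DMSO (100%) and media-only (0%) wells.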

[9] = Quantitative High-Throughput drug screen in 47 multiple myeloma cell lines against the NCATS MIPE library collection: KMS12PE_JCRB cell viability assay (AID 1918972); also: nearly all actives have a fitted effect of over 30% in size
Procedure, shortened: as §3

[10] = Quantitative High-Throughput drug screen in 47 multiple myeloma cell lines against the NCATS MIPE library collection: KMS20_JCRB cell viability assay (AID 1918973); also: nearly all actives have a fitted effect of over 45% in size
Procedure, shortened: as §2

[11] = Quantitative High-Throughput drug screen in 47 multiple myeloma cell lines against the NCATS MIPE library collection: KMS21BM_JCRB cell viability assay (AID 1918974); conditions: ATP luminescence, 48 h; viability: at 45.8 µM (top of the series)
Procedure, shortened: as §2

[12] = Quantitative High-Throughput drug screen in 47 multiple myeloma cell lines against the NCATS MIPE library collection: KMS26_JCRB cell viability assay (AID 1918975); also: nearly all actives have a fitted effect of over 45% in size
Procedure, shortened: as §4

[13] = Quantitative High-Throughput drug screen in 47 multiple myeloma cell lines against the NCATS MIPE library collection: MMM1_PLB cell viability assay (AID 1918976); also: nearly all actives have a fitted effect of over 35% in size
Procedure, shortened: (§5)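 ATP-based CellTiter-Glo luminescence after 48 h drug exposure (37 °C, 5% CO2) of 500 myeloma cells per well. DMSO-only wells set 100% viability, media-only wells 0%; MIPE 4.0 library added by pin tool.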

[14] = Quantitative High-Throughput drug screen in 47 multiple myeloma cell lines against the NCATS MIPE library collection: MOLP8_DSMZ cell viability assay (AID 1918977); also: nearly all actives have a fitted effect of over 45% in size
Procedure, shortened: as §5

[15] = Quantitative High-Throughput drug screen in 47 multiple myeloma cell lines against the NCATS MIPE library collection: OCIMY1_PLB cell viability assay (AID 1918979); also: nearly all actives have a fitted effect of over 35% in size
Procedure, shortened: as §5

[16] = Quantitative High-Throughput drug screen in 47 multiple myeloma cell lines against the NCATS MIPE library collection: MM1S_ATCC cell viability assay (AID 1918980); also: nearly all actives have a fitted effect of over 45% in size
Procedure, shortened: as §5

[17] = Quantitative High-Throughput drug screen in 47 multiple myeloma cell lines against the NCATS MIPE library collection: MM1R_ATCC cell viability assay (AID 1918981); also: nearly all actives have a fitted effect of over 35% in size
Procedure, shortened: as §5

[18] = Quantitative High-Throughput drug screen in 47 multiple myeloma cell lines against the NCATS MIPE library collection: NCIH929_DSMZ cell viability assay (AID 1918978); also: nearly all actives have a fitted effect of over 35% in size
Procedure, shortened: as §5

[19] = Quantitative High-Throughput drug screen in 47 multiple myeloma cell lines against the NCATS MIPE library collection: KMS27_JCRB cell viability assay (AID 1918970); conditions: KMS27 myeloma cells, CellTiter-Glo ATP viability, 48 h; viability (% of DMSO): at 45.8 µM (top of the series); also: nearly all actives have a fitted effect of over 30% in size
Procedure, shortened: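 Luminescent ATP read-out (CellTiter-Glo, 5 min at room temperature) after 48 h compound exposure of 500 KMS27_JCRB cells per well; DMSO wells define full viability and media-only wells zero.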

Measured: Potency
Potency is read from the fitted curve at half-maximal effect.

CC(C=CC(=O)NO)=C[C@@H](C)C(=O)c1ccc(N(C)C)cc1
active: [1] 0.372 µM | [2] 0.743 µM | [3] 0.296 µM | [4] 0.0833 µM | [5] 0.187 µM | [6] 0.372 µM | [7] 0.264 µM | [8] 0.264 µM | [9] 0.235 µM | [10] 0.148 µM | [11] 0.166 µM | [12] 0.264 µM | [13] 0.187 µM | [14] 0.0935 µM | [15] 0.372 µM | [16] 0.187 µM | [17] 0.132 µM

NC(=O)Nc1cc(-c2ccc(CN3CCOCC3)cc2)sc1C(N)=O
active: [1] 0.935 µM | [2] 4.69 µM | [3] 1.48 µM | [4] 1.05 µM | [5] 1.18 µM | [6] 5.26 µM | [7] 1.32 µM | [8] 20.9 µM | [9] 1.18 µM | [10] 2.64 µM | [11] 1.32 µM | [12] 23.5 µM | [14] 14.8 µM | [18] 2.64 µM | [16] 16.6 µM | [17] 20.9 µM

Nc1ccc(C(=O)Nc2cccc(-c3nc(N4CCOCC4)c4oc5ncccc5c4n3)c2)cn1
active: [1] 7.43 µM | [2] 4.18 µM | [3] 5.26 µM | [4] 3.32 µM | [5] 5.26 µM | [6] 4.18 µM | [7] 2.35 µM | [19] 6.62 µM | [8] 23.5 µM | [9] 2.64 µM | [10] 1.48 µM | [11] 10.5 µM | [12] 2.35 µM | [13] 16.6 µM | [14] 20.9 µM | [18] 2.64 µM | [15] 16.6 µM | [16] 23.5 µM | [17] 13.2 µM

CCCNS(=O)(=O)Nc1ncnc(OCCOc2ncc(Br)cn2)c1-c1ccc(Br)cc1
not listed: [10] | [11] | [12] | [13]
inactive: all other assays above

C=CC[C@@H]1C=C(C)C[C@H](C)C[C@H](OC)[C@H]2O[C@@](O)(C(=O)C(=O)N3CCCC[C@H]3C(=O)O[C@H](C(C)=C[C@@H]3CC[C@H](O)[C@H](OC)C3)[C@@H](C)[C@@H](O)CC1=O)[C@@H](C)C[C@@H]2OC
active: [1] 2.64 µM | [2] 3.72 µM | [3] 1.18 µM | [4] 0.935 µM | [5] 0.662 µM | [6] 3.32 µM | [7] 2.96 µM | [19] 0.743 µM | [8] 1.48 µM | [9] 1.87 µM | [12] 0.935 µM | [14] 1.32 µM | [18] 3.32 µM | [15] 2.64 µM | [16] 1.18 µM | [17] 0.833 µM

O=C1NC(=O)C(=Cc2ccc3nccc(-c4ccncc4)c3c2)S1
active: [1] 0.0469 µM | [2] 0.296 µM | [3] 0.0296 µM | [4] 0.148 µM | [5] 0.0935 µM | [6] 1.05 µM | [7] 0.0296 µM | [19] 0.0296 µM | [8] 0.332 µM | [10] 0.0935 µM | [11] 0.166 µM | [12] 0.187 µM | [13] 0.235 µM | [14] 0.166 µM | [18] 0.0296 µM | [15] 0.235 µM | [16] 0.118 µM | [17] 0.105 µM

CN(C)CCN1C(=O)c2cccc3cc(N)cc(c23)C1=O
active: [1] 7.43 µM | [2] 14.8 µM | [3] 18.7 µM | [4] 3.32 µM | [5] 20.9 µM | [6] 18.7 µM | [7] 18.7 µM | [8] 5.26 µM | [9] 18.7 µM | [13] 11.8 µM | [14] 23.5 µM | [18] 8.33 µM | [15] 23.5 µM | [16] 14.8 µM | [17] 9.35 µM

Cc1cc(Nc2ncc3c(n2)N(C)C(=O)N(c2cc(NC(=O)c4cccc(C(F)(F)F)c4)ccc2C)C3)n(C)n1
active: [1] 0.372 µM | [2] 2.64 µM | [3] 0.118 µM | [4] 0.469 µM | [5] 1.32 µM | [6] 2.64 µM | [7] 0.372 µM | [19] 1.87 µM | [8] 0.526 µM | [9] 1.05 µM | [12] 5.9 µM | [14] 0.296 µM | [18] 1.05 µM | [16] 0.935 µM | [17] 1.32 µM

CCC(C(=O)O)C1CCC(C)C(C(C)C(O)C(C)C(=O)C(CC)C2OC3(C=CC(O)[C@@]4(CC[C@](C)(C5CC[C@@](O)(CC)C(C)O5)O4)O3)C(C)CC2C)O1 (some centres not stated)
active: [1] 14.8 µM | [2] 1.48 µM | [3] 0.332 µM | [4] 1.66 µM | [5] 1.05 µM | [6] 8.33 µM | [7] 7.43 µM | [8] 0.148 µM | [9] 0.743 µM | [12] 0.526 µM | [13] 6.62 µM | [14] 0.743 µM | [18] 10.5 µM | [15] 5.26 µM | [16] 2.35 µM | [17] 3.72 µM

Source: PubChem BioAssay (NCATS)
